# Measured values reported in PubChem BioAssay (NCATS).
# Several values for one entry are separate records, joined by “and”; a condition that tells them apart may be missing. Equal values may be shown once. Inconclusive results are not listed. Entries that show only a call come without a potency. Activity calls are given as the source filed them. Unless noted, calls come from the whole dose curve; as a rule, active = well fitted curve in the direction sought with a large enough effect; inconclusive = small, poorly fitted or top-dose-only effect, or another doubt; inactive = no such curve, though single readings can be large; an effect the other way counts as inactive or inconclusive.
# What was measured:
# [1] = biological target: Alpha-galactosidase A (Homo sapiens) (UniProt P06280); assay: Counterscreen for Glucocerebrosidase Inhibitors: qHTS Assay for Human alpha-Galactosidase at pH 4.5 (AID 992)
# Sequence of Alpha-galactosidase A (Homo sapiens) (P06280 whole entry, looked up): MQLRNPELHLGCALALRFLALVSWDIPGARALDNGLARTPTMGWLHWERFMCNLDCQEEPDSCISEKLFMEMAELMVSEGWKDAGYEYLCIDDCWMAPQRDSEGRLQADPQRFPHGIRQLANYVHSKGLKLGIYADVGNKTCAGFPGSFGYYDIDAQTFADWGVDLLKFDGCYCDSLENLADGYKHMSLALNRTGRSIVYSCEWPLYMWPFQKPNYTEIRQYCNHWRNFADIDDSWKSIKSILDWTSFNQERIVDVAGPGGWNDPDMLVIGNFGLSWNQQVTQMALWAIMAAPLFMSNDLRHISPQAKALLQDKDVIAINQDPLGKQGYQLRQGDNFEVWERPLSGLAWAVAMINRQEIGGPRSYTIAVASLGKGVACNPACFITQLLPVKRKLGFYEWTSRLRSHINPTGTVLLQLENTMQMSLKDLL
# Method in brief: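 Read-out is 4-methylumbelliferone fluorescence (365 nm excitation, 440 nm emission) after a pH 10 NaOH/glycine stop. Reactions held 2 nM enzyme and 80 uM substrate at pH 4.5 for 20 min at room temperature.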
# [2] = biological target: alpha-glucosidase (Oryza sativa, rice) (UniProt Q653V4); assay: Counterscreen for Glucocerebrosidase Inhibitors: qHTS Assay for Rice alpha-Glucosidase at pH 5.0 (AID 997)
# Method in brief: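 Rice alpha-glucosidase (4 nM final) with 400 uM 4-methylumbelliferyl-alpha-D-glucopyranoside in citrate buffer pH 5.0, 20 min at room temperature, stopped at pH 10; fluorescence 365/440 nm, compounds 0.7 nM–77 uM, AC50 from Hill fits.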
# [3] = qHTS Assay for Lipid Storage Modulators (AID 1519; calls by dose curve); settings: Drosophila S3 cells, BODIPY lipid droplet/cell ratio, laser cytometry, cells loaded with oleic acid
# Method in brief: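 Cells seeded at 5,000 per well were treated with compounds over a concentration series and loaded with oleic acid (400 uM, as added). Lipid droplet fluorescence (488 nm excitation, 500-530 nm channel) was read by laser-scanning cytometry and normalized to 20 uM Triacsin C.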
# [4] = biological target: DNA repair nuclease/redox regulator APEX1 (Homo sapiens) (UniProt P27695); assay: qHTS Validation Assay for Inhibitors of the Human Apurinic/apyrimidinic Endonuclease 1 (APE1) (AID 1705; note: potency is the fitted concentration of half-maximal effect;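 for activity change, negative = inhibition: TAMRA fluorescence gain over two minutes as APE1 cuts a quenched THF abasic duplex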)
# Sequence of DNA repair nuclease/redox regulator APEX1 (Homo sapiens) (P27695 whole entry, looked up): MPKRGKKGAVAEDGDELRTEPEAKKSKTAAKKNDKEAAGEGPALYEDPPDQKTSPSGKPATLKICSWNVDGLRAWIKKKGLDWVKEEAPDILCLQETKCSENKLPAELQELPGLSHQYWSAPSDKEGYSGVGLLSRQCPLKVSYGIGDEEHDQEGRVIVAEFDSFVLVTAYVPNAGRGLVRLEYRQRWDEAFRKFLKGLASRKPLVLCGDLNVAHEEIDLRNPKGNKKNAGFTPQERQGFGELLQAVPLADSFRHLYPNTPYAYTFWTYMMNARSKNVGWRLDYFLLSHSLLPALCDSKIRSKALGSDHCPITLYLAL
# Method in brief: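 Fluorogenic double-stranded THF abasic-site substrate (5'-TAMRA/3'-BHQ-2), 50 nM final. Enzyme preincubated with compound 15 min at room temperature, then substrate added. Kinetic fluorescence (ex 525/em 598 nm) read three times at 60 s intervals; activity taken as third-minus-first read difference.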
# [5] = Counterscreen for APE1 Inhibitors: Fluorescent Dye Displacement Validation Assay (AID 1707); note: potency is the fitted concentration of half-maximal effect
# Method in brief: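 ThO 250 nM + dsDNA 50 nM (THF abasic site, 5'-TAMRA), Tris-HCl pH7.5/50mM NaCl/2 mM MgCl2/0.01% Tween-20; compounds pin-transferred; ex 480/em 540 nm endpoint. Neutral = no compound; no-DNA ThO wells = negative control.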
# [6] = biological target: Endonuclease 4 (Escherichia coli (strain K12)) (UniProt P0A6C1); assay: Counterscreen for APE1 Inhibitors: qHTS Validation Assay for Inhibitors of Endonuclease IV (AID 1708)
# Method in brief: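 qHTS concentration-response format; LOPAC1280 tested under APE1-screen conditions. 2 nM enzyme, 15 min compound preincubation at RT, then 50 nM TAMRA/BHQ-2 abasic substrate; kinetic fluorescence read, three reads at 60 s intervals.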
# [7] = qHTS for differential inhibitors of proliferation of Plasmodium falciparum line D10 (AID 1877);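 note: parasites grown with compound for 72 h before DNA staining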; note: potency is the fitted concentration of half-maximal effect
# [8] = qHTS for differential inhibitors of proliferation of Plasmodium falciparum line Dd2 (AID 1882); settings: Potency: Plasmodium falciparum Dd2 proliferation inhibition; note: nearly all actives have a fitted effect of over 65% in size; note: potency is the fitted concentration of half-maximal effect
# Method in brief: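 Dd2-infected erythrocytes (0.3% parasitemia, 2.5% hematocrit final) incubated with compound 72 h at 37 C, 5% CO2; lysed with saponin/Triton buffer containing SYBR Green I, incubated overnight in the dark, then read by fluorescence (485/535 nm). Normalized to 0.29 uM artemisinin and DMSO.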
# [9] = qHTS for differential inhibitors of proliferation of Plasmodium falciparum line W2 (AID 1883); settings: Potency: Plasmodium falciparum W2 proliferation inhibition;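 note: parasites grown with compound for 72 h before lysis and staining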; note: potency is the fitted concentration of half-maximal effect
# [10] = biological target: Ferritin light chain (Equus caballus) (UniProt P02791); assay: qHTS Validation Assay for Identification of Novel General Anesthetics (AID 2323)
# Sequence of Ferritin light chain (Equus caballus) (P02791 2-175 limits assumed): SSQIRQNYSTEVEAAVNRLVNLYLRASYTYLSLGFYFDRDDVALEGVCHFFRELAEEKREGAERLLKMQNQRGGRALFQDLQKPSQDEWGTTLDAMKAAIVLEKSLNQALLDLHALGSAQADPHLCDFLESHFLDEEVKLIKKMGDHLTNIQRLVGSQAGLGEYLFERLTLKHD
# Method in brief: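 Horse-spleen apoferritin (10 uM) in PBS with 50% saturated 1-aminoanthracene; compounds pin-transferred, 10 min at room temperature. Fluorescence read at 380/535 nm, normalized to free 1-AMA and 1-AMA/apoferritin values; four-parameter Hill fit.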
# [11] = Cell Viability - LYMP2-026 (AID 989); note: nearly all actives have a fitted effect of over 50% in size; note: potency is the fitted concentration of half-maximal effect
# Method in brief: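 Human lymphoblastoid LYMP2-026 cells, 2500/well, exposed to compound 24 h at 37 C in complete medium. Viability as intracellular ATP by CellTiter-Glo luminescence; AC50 from Hill fits of qHTS concentration-response.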
# [12] = Cell Viability - LYMP1-002 - Assay at 24 hr (AID 993); note: potency is the fitted concentration of half-maximal effect
# Method in brief: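 Human lymphoblastoid LYMP1-002 cells (2500/well) treated 24 h at 37 °C; viability as intracellular ATP by CellTiter-Glo luminescence. Tetraoctylammonium bromide as positive control; AC50 from Hill-equation fits of qHTS concentration-response.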
# [13] = Cell Viability - LYMP1-002 - Assay at 40 hr (AID 994); note: nearly all actives have a fitted effect of over 60% in size; note: potency is the fitted concentration of half-maximal effect
# Method in brief: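 LYMP1-002 human lymphoblastoid cells (2500/well, complete medium) were treated with compounds for 40 hr at 37 C. Intracellular ATP was measured by CellTiter-Glo luminescence, and AC50 values came from Hill-equation fits of concentration-response data; tetraoctylammonium bromide was the positive control.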
# [14] = qHTS Assay for Identification of Small Molecule Inducers of Hypoxia Response (AID 2120; active = well fitted curve in the direction sought with a large enough effect in the signal ratio, with a control signal flat, not every such curve was filed as active; the % refers to the signal ratio)
# Method in brief: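 HRE-bla ME-180 cells in Opti-MEM with 0.5% dialyzed FBS, pre-plated 4-5 h, then compound titration for 17 h at 37 degrees Celsius. CCF4 loaded 2.5 h at room temperature; 460/530 nm ratio gave %Activity and AC50 for induction.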
# [15] = qHTS for differential inhibitors of proliferation of Plasmodium falciparum line 7G8 (AID 1815);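 note: parasite growth measured after three days of incubation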; note: potency is the fitted concentration of half-maximal effect
# [16] = qHTS for differential inhibitors of proliferation of Plasmodium falciparum line GB4 (AID 1816); settings: Potency: Plasmodium falciparum GB4 proliferation inhibition;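 note: parasite growth measured after 72 h incubation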; note: potency is the fitted concentration of half-maximal effect
# [17] = qHTS for differential inhibitors of proliferation of Plasmodium falciparum line 3D7 (AID 1876); note: potency is the fitted concentration of half-maximal effect
# [18] = qHTS for differential inhibitors of proliferation of Plasmodium falciparum line HB3 (AID 1886); settings: Potency: Plasmodium falciparum HB3 proliferation inhibition;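 note: parasites grown with compound for 72 h before SYBR Green readout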; note: potency is the fitted concentration of half-maximal effect
# [19] = measured here: cell count channel max response
# [20] = measured here: lipid channel max response
smiles,measurement,setting,value
O=C1NC(=O)C(c2ccccc2[N+](=O)[O-])=C1Nc1ccc(O)c(Cl)c1,outcome,[1],inactive
same,outcome,[2],inactive
same,"activity change, negative = inhibition",[3]; at 57.5 µM (top of the series),-0.486% (inactive)
same,max response,[3]; [19],-38.3%
same,max response,[3]; [20],-39.8%
same,Potency,[4],inactive
same,Potency,[5],inactive
same,outcome,[6],inactive
same,Potency,[7],inactive
same,Potency,[8],inactive
same,Potency,[9],17.8 µM (active)
same,Potency,[10],inactive
CCCCC(CC)COC(=O)C(C#N)=C(c1ccccc1)c1ccccc1 (stereo unspecified),Potency,[11],inactive
same,Potency,[12],inactive
same,Potency,[13],inactive
same,outcome,[14],inactive
Nc1cc(C(Cl)=C(Cl)Cl)c(S(N)(=O)=O)cc1S(N)(=O)=O,"activity change, negative = inhibition",[3]; at 25.7 µM (top of the series),-3.67% (inactive)
same,"activity change, negative = inhibition",[3]; at 57.5 µM (top of the series),2.69% (inactive)
same,max response,[3]; [19],6.94% and 7.19%
same,max response,[3]; [20],2.6% and 13.2%
COc1ccc2cc([C@H](C)C(=O)O)ccc2c1,outcome,[1],inactive
same,outcome,[2],inactive
same,"activity change, negative = inhibition",[3]; at 25.7 µM (top of the series),4.21% (inactive) and 0.227% (inactive)
same,"activity change, negative = inhibition",[3]; at 57.5 µM (top of the series),1.21% (inactive)
same,max response,[3]; [19],1.06% and -6.98% and 54.6%
same,max response,[3]; [20],5.84% and -5.9% and 56%
same,Potency,[4],inactive
same,Potency,[5],inactive
same,outcome,[6],inactive
same,Potency,[15],inactive
same,Potency,[16],inactive
same,Potency,[17],inactive
same,Potency,[7],inactive
same,Potency,[8],inactive
same,Potency,[9],inactive
same,Potency,[18],inactive
same,Potency,[10],inactive
Nc1ccc(S(N)(=O)=O)cc1,Potency,[11],inactive
same,Potency,[12],inactive
same,Potency,[13],inactive
same,"activity change, negative = inhibition",[3]; at 25.7 µM (top of the series),0.244% (inactive)
same,"activity change, negative = inhibition",[3]; at 57.5 µM (top of the series),10.7% (inactive)
same,max response,[3]; [19],-10.4% and 15.9%
same,max response,[3]; [20],-9.48% and 32.6%
same,outcome,[14],inactive
CCN(CC)C(=S)SSC(=S)N(CC)CC,outcome,[1],inactive
same,outcome,[2],inactive
same,"activity change, negative = inhibition",[3]; at 25.7 µM (top of the series),-3.33% (inactive)
same,max response,[3]; [19],-15.7%
same,max response,[3]; [20],-17%
same,Potency,[4],inactive
same,Potency,[5],inactive
same,outcome,[6],inactive
same,Potency,[16],5.01 µM (active)
same,Potency,[17],2.82 µM (active)
COc1c2occc2cc2ccc(=O)oc12,Potency,[11],inactive
same,Potency,[12],inactive
same,Potency,[13],inactive
same,"activity change, negative = inhibition",[3]; at 25.7 µM (top of the series),2.64% (inactive)
same,max response,[3]; [19],-4.25%
same,max response,[3]; [20],1.14%
O=c1ccc2ccc(O)c(O)c2o1,outcome,[1],inactive
same,outcome,[2],inactive
same,Potency,[4],17.8 µM (active)
same,Potency,[5],inactive
same,outcome,[6],inactive
same,Potency,[15],10 µM (active)
same,Potency,[16],15.8 µM (active)
same,Potency,[9],15.8 µM (active)
same,Potency,[18],12.6 µM (active)
same,Potency,[10],inactive
CN1CCC(=C2c3ccccc3CCc3sccc32)CC1,"activity change, negative = inhibition",[3]; at 25.7 µM (top of the series),-0.622% (inactive)
same,"activity change, negative = inhibition",[3]; at 57.5 µM (top of the series),3.6% (inactive)
same,max response,[3]; [19],-11.4% and -0.631%
same,max response,[3]; [20],-11.1% and 14.8%
O=C(O)c1cccnc1Nc1cccc(C(F)(F)F)c1,outcome,[1],inactive
same,outcome,[2],inactive
same,"activity change, negative = inhibition",[3]; at 25.7 µM (top of the series),2.12% (inactive)
same,"activity change, negative = inhibition",[3]; at 57.5 µM (top of the series),2.96% (inactive)
same,max response,[3]; [19],-6.57% and 55.9%
same,max response,[3]; [20],-3.91% and 60.1%
same,Potency,[4],inactive
same,Potency,[5],inactive
same,outcome,[6],inactive
same,Potency,[15],inactive
same,Potency,[16],inactive
same,Potency,[17],inactive
same,Potency,[7],inactive
same,Potency,[8],inactive
same,Potency,[9],inactive
same,Potency,[18],inactive
same,Potency,[10],inactive
Cc1c(OCC(F)(F)F)ccnc1CS(=O)c1nc2ccccc2[nH]1 (stereo unspecified),outcome,[1],inactive
same,outcome,[2],inactive
same,"activity change, negative = inhibition",[3]; at 25.7 µM (top of the series),-2.59% (inactive)
same,"activity change, negative = inhibition",[3]; at 57.5 µM (top of the series),0.201% (inactive)
same,max response,[3]; [19],-16.9% and 6.05%
same,max response,[3]; [20],-17.5% and 9.62%
same,Potency,[4],inactive
same,Potency,[5],inactive
same,outcome,[6],inactive
same,Potency,[8],inactive
same,Potency,[10],inactive
O=Nc1c(-c2c(O)[nH]c3cc(Br)ccc23)[nH]c2ccccc12,outcome,[1],inactive
same,outcome,[2],inactive
same,Potency,[4],inactive
same,Potency,[5],20 µM (active)
same,Potency,[16],2.24 µM (active)
same,Potency,[17],2 µM (active)
same,Potency,[7],3.98 µM (active)
same,Potency,[8],7.94 µM (active)
same,Potency,[9],2.24 µM (active)
same,Potency,[18],2.24 µM (active)
CN(C)c1ccc2nc3ccc(=[N+](C)C)cc-3sc2c1,Potency,[11],7.94 µM (active)
same,Potency,[12],10 µM (active)
same,Potency,[13],7.94 µM (active)
